Measurements: PubChem BioAssay (NCI)
Compounds without any hit were thinned out: in the full panel of roughly 83,000, 20% have a hit.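 Results are percent growth after 48 hours of single-concentration exposure. 100 means growth as in untreated cells, lower positive values show inhibition; negative values down to -100 show cell death.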 The source made the active and inactive calls. Rule for the calls: active = growth percent below 10; inactive = the rest.

system: HL-60(TB) leukemia; assay: NCI-60 one-dose screen, 48 h (100 = growth as untreated, 0 = no growth, -100 = all killed); conditions: 10 µM unless noted

Row | SMILES | growth
1 | CNC(=O)c1cc(Cn2nc(C)c(NC(=O)Nc3ccc(Cl)c(C(F)(F)F)c3)c2C)ccn1 | 103% (inactive)
2 | CCCCNC(=O)Oc1ccc(/C(=C(/CC)Cc2ccccc2)c2ccc(OCCCN(C)C)cc2)cc1 | 78% (inactive)
3 | COc1ccc(NC(=O)/C=C/c2ccc(Cl)c(Cl)c2)cn1 | 61.5% (inactive)
4 | COc1c(NC[C@H]2OC(O)[C@H](O)[C@@H](O)[C@@H]2O)c(=O)c1=O (stereo not given in full) | 114% (inactive)
5 | CCOC(=O)c1ccc2c(c1)nc(/C=C/c1ccc(Cl)cc1)n2-c1cc(C(C)(C)C)[nH]n1 | 73.1% (inactive)
6 | COc1cc(NC(C)CCCNC(=O)CCC(=O)NCCCNCCCCCCCCNCCCNC(=O)CCC(=O)NCCCC(C)Nc2cc(OC)cc3cccnc23)c2ncccc2c1 (stereo not given) | 56.5% (inactive)
7 | COc1cc(/C=C/C(=O)c2ccc(Nc3nc(Nc4ccccc4)nc(Nc4ccc(Cl)cc4)n3)cc2)cc(OC)c1OC | 64.5% (inactive)
8 | Cc1ccc(C(=O)c2ccc(CC(=O)N=Nc3c(O)[nH]c4ccc(OC(F)(F)F)cc34)n2C)cc1 | 94.6% (inactive)
9 | CCOC(=O)CCC(=O)P(=O)(O)O | 9.71% (active)
10 | Clc1nc(Cl)c2c(ncn2C/C=C\Cn2cnc3c(Cl)nc(Cl)nc32)n1 | -80.7% (active)
11 | COc1ccc(-c2cc(-c3cccnc3)nc(S(=O)(=O)CC(=O)Nc3ccc(C)cc3)c2C#N)cc1OC | 113% (inactive)
12 | COc1nccc2c(Sc3ccccc3)nc(N)nc12 | 97.6% (inactive)
13 | C[C@]12C[C@@H](c3ccoc3)OC(=O)[C@@H]1CC[C@]1(C)[C@@H]2CC[C@@H](O)[C@]1(C)O | 9.31% (active)
14 | Clc1ccc2nc(-c3ccc(-c4ccc(/C=N/NC5=NCCN5)cc4)s3)cn2c1 | 98.1% (inactive)
15 | Cc1csc(-c2ccc3c(c2)COC3(CCCN(C)C)c2ccc(F)cc2)c1 (stereo not given) | -47.9% (active)
16 | CCOC(=O)c1sc2nc(-c3cc4ccccc4o3)cc(-c3ccc(Cl)cc3)c2c1N | 108% (inactive)
17 | COc1ccc(/C=C/c2nc3ccccc3nc2/C=C/c2ccc(OC)cc2)cc1 | 105% (inactive)
18 | Cc1ccc(Nc2ccc(Nc3ccc(C)cc3)c3c2C(=O)c2cccc(O)c2C3=O)cc1 | 94.3% (inactive)
19 | COc1ccc(/C=C/c2cccc[n+]2C)cc1 | 105% (inactive)
20 | O=C1CC(c2ccc(Cl)cc2)c2ncn(-c3cccc(Cl)c3)c2N1 (stereo not given) | -4.87% (active)

Row | SMILES | growth
21 | COc1ccc(-n2c(SCc3cc(OC)c(OC)c(OC)c3)nc3ccc(C)cc3c2=O)c(OC)c1 | -44.3% (active)
22 | Cc1[nH]c(/C=C/C(=O)c2ccc(C(F)(F)F)c(F)c2)c(C)c1C(=O)NCC(C)C | 98.5% (inactive)
23 | COC(=O)[C@]12CC[C@@H](C)[C@H](C)[C@@H]1C1=CC[C@@H]3[C@@]4(C)C(C=O)=C[C@@](C)(COC(=O)c5ccco5)C4=CC[C@@]3(C)[C@]1(C)CC2 | -9.45% (active)
24 | O=[N+]([O-])c1ccc(N/N=C/c2cccc3ccccc23)nc1 | 26.4% (inactive)
25 | O=C(N/N=C/c1c(Cl)cccc1Cl)c1ccccc1Nc1cccc(C(F)(F)F)c1 | 95.3% (inactive)
26 | O=C1C=C(O)C(=O)C(CC2=C(O)C(=O)C=C(O)C2=O)=C1O | 102% (inactive)
27 | C=CC1=C(C)C2=NC1=CC1=NC(=CC3=C(C)C4=C(O)C(C(=O)O)C(=C5NC(=C2)C(C)C5CCC(=O)O)C4=N3)C(CC)=C1C (stereo not given) | 89.4% (inactive)
28 | FC(F)(F)c1cn(CC2CNC2)c2ncnc(Cl)c12 | 73.5% (inactive)
29 | O=C1c2ccccc2-c2ccccc2C1(Cl)Cl | -39.6% (active)
30 | Cn1c(=O)c2c(nc(Nc3cc(=O)[nH]c(=O)[nH]3)n2Cc2ccccc2)n(C)c1=O | 90.6% (inactive)
31 | O=C(Cc1ccccc1)Nc1cccc(N=Cc2ccccc2O)c1 | 100% (inactive)
32 | CCN1C(=S)N(CC)C2Nn3c(s/c(=C4\C(=O)N(C)c5ccccc54)c3=O)=NC21 (stereo not given) | 6.45% (active)
33 | N#CC1CCc2c(c(-c3ccc4nc(N)sc4c3)nc3ccc4[nH]ncc4c23)C1 (stereo not given) | 34.9% (inactive)
34 | COc1cc2oc(-c3ccc(NC(=O)c4ccccc4)cc3)cc(=O)c2c(OC)c1OC | 100% (inactive)
35 | C=CC(C)C(C)(C)O (stereo not given) | 97.7% (inactive)
36 | COc1cc(OC)c(/C=C/c2c3ccccc3cc[n+]2C)c(OC)c1 | -25.1% (active)
37 | BrCCCOc1ccc(Oc2ccc(OCCCBr)cc2)cc1 | 106% (inactive)
38 | CCCCCCCCn1ccc2cc(NC(=O)Cn3cc(CN4CCC(C)CC4)nn3)ccc21 | -22.4% (active)
39 | O=c1c(-c2ccc3c(c2)OCO3)coc2c(CO)c(O)ccc12 | -46.9% (active)
40 | O=[N+]([O-])C1=C(c2ccccc2)SC=C(c2ccccc2)S1 | 70.9% (inactive)
